# Most compounds without a hit are left out; they make up all but 2.6% or so of the library.
# PABP FP inh = PABP-poly(A) binding inhibition | P11940 | AID 2014 | hit rate 1% among 290,000 | calls only at 35 µM | PABP-poly(A) RNA binding, fluorescence polarization;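 also: calls also rest on retests at 20 µM and on dose response follow-up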
# Target sequence (P11940 whole entry, looked up): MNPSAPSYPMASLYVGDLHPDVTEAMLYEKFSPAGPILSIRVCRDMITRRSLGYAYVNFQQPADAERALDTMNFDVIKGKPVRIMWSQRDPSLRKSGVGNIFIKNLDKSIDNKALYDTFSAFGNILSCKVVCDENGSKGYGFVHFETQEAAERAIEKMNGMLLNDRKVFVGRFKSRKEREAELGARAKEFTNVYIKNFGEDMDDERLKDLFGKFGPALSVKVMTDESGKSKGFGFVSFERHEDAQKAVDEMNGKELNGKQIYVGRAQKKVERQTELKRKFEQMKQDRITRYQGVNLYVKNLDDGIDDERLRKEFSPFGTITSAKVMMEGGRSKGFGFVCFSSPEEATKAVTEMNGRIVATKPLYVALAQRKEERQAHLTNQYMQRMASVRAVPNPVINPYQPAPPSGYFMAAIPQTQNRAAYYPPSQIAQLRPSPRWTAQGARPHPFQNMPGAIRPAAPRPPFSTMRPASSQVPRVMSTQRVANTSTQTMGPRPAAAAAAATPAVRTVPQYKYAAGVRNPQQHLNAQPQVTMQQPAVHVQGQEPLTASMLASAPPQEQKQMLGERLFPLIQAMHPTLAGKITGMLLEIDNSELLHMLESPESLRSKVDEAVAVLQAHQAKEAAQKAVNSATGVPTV
# APOBEC3A inh = blocks human APOBEC3A ssDNA deamination; P31941; recombinant A3A, FAM/TAMRA ssDNA deamination fluorescence; inhibition, % at 20 µM; hit rate 0.41% among 330,000; AID 493011;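 active = at least 40% inhibition at 20 µM here, with at most 30% in a related deaminase screen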;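 also: plate controls were A3A with DMSO for no effect and wells lacking A3A enzyme for full effect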
# MLLE-PAM2 inh = blocks PAM2 peptide binding to the PABP1 MLLE domain; P11940; GST-MLLE / FITC-PAM2 fluorescence polarization; inhibition, % at 20 µM; hit rate 0.36% among 360,000; in the data active = inhibition above about 35%, passing the limit was not always enough;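 also: plate controls were DMSO wells with GST-MLLE for no effect and wells lacking GST-MLLE protein for full effect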
# A3G deaminase = blocks human APOBEC3G single-stranded DNA deamination. Q9HC16. recombinant A3G, ssDNA deamination FAM/TAMRA fluorescence. inhibition, % at 20 µM. hit rate 0.28% among 330,000. AID 493012;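 active = inhibition of at least 40% at 20 µM, with no more than 30% in the related APOBEC3A deaminase screen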;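 also: plate controls were DMSO wells with A3G for no effect and wells lacking A3G enzyme for full effect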
# eIF4H FP inh = inhibitors of RNA binding by human eIF4H; eIF4H fluorescence polarization binding assay; inhibition, % at 35 µM; hit rate 0.94% among 290,000; AID 2012;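 also: calls also rest on retests at 20 µM and on dose response follow-up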
# PHOSPHO1 block = PHOSPHO1 (human) inhibition | AID 1565 | recombinant PHOSPHO1, absorbance phosphatase assay | inhibition, % at 13.3 µM | hit rate 1.1% among 290,000; in the data active = inhibition above about 60%
# * = called active by the depositor; i = inactive; ? = inconclusive; · = no result shown; + = active, no number; ! = not active in a repeat. Unless noted, no rule for the calls is given here.
SMILES,PABP FP inh,APOBEC3A inh,MLLE-PAM2 inh,A3G deaminase,eIF4H FP inh,PHOSPHO1 block
N#Cc1c(-c2ccccc2)[nH]c(=S)[nH]c1=O,i,-5,28,-2,-4,24
Cc1cc2nc(C3CCCCC3)c(Cc3cccc(F)c3)n2c(C)c1Br,·,·,1,·,·,·
N#Cc1ccsc1NC(=O)CN1CCN(c2ccc(O)cc2)CC1,i,2,-21,9,98*,4
COc1ccccc1-n1c(-c2ccc(NS(C)(=O)=O)cc2)n[nH]c1=S,i,-3,1,20,2,88*
Clc1ccc(C2Nc3cccc4cccc(c34)N2)cc1,+,3,18,17,86*,30
Cc1cccc2cc(C3CC(c4ccco4)=NN3C(=O)CCC(=O)O)c(Cl)nc12 (stereo not given),i,0,-9,-1,56*,1
CCOC(=O)CCCCC(=O)c1[nH]c(=O)[nH]c1CSc1nc(-c2ccccc2)c(C#N)c(=O)[nH]1,i,0,40*,-2,0,26
Cc1cccc(C(C)C)c1NC(=O)C(C)OC(=O)Cc1n[nH]c(=O)c2ccccc12 (stereo not given),·,-5,3,5,·,·
O=C(CSc1ncccn1)NN=C1CCCCCC1,+,-5,1,-12,82*,3
COc1ccc(-n2cc(CNC3CCN(C)CC3)c(-c3cccc(F)c3)n2)cc1,i,3,4,0,-10,11
COCCN(C(=O)COC(=O)C1CCCCC1)c1c(N)n(Cc2ccccc2)c(=O)[nH]c1=O,·,·,1,·,·,·
CSc1ccccc1C(=O)NC1CCCCC1,i,2,-2,-2,-3,-9
CC(=O)Nc1ccc(S(=O)(=O)NC2=C(N3CCN(Cc4ccccc4)CC3)C(=O)c3ccccc3C2=O)cc1,i,·,-3,·,4,64*
CC(=O)Nc1ccc(NC(=O)C(C)Sc2nc3nc(C)cc(C)n3n2)cc1 (stereo not given),·,-2,7,-6,·,·
CCOC(=O)C1=C(CSc2nc3c(cc2C#N)CN(C)CC3)OC(N)=C(C#N)C1c1ccncc1 (stereo not given),i,0,100,-6,?,0
C/C(=N\NC(=S)Nc1cccc(C)c1)c1ccccc1,i,-3,40*,-4,4,-79
COc1cc(C(=O)OCC(=O)N2CCOCC2)c([N+](=O)[O-])cc1OC,i,-3,-2,-6,0,6
Cn1c(=O)c(C(=O)COC(=O)c2cc(C3CC3)nc3ccccc23)c(N)n(Cc2ccccc2)c1=O,i,-2,·,-3,-6,11
COc1ccc(S(=O)(=O)Nc2ccc3c(c2)C(=O)N([C@H](C)CO)C[C@H](C)[C@@H](CN(C)S(=O)(=O)c2ccc(OC)cc2)O3)cc1,·,·,-20,·,·,·
Cc1ccc(Sc2ccc(CN3CCCCC3)cc2[N+](=O)[O-])cc1,i,-4,0,2,-6,30
CN(C(=O)COC(=O)c1ccc2c(c1)NC(=O)CS2)C1CCS(=O)(=O)C1 (stereo not given),i,-1,28,-1,0,7
Cc1cc(C)cc(NC(=S)Nc2ccc(Cl)c(Cl)c2)c1,i,-2,43*,-5,-3,32
COc1ccc(Cc2c(O)nc(SCC(=O)NC34CC5CC(CC(C5)C3)C4)[nH]c2=O)cc1,i,-5,41*!,-6,-4,-3
CCOc1ccc(S(=O)(=O)Nc2ncn[nH]2)cc1,i,-4,3,-9,1,26
O=C(O)c1ccc(COc2ccccc2C=C2C(=O)c3ccccc3C2=O)cc1,+,1,13,0,0,6
SMILES,PABP FP inh,APOBEC3A inh,MLLE-PAM2 inh,A3G deaminase,eIF4H FP inh,PHOSPHO1 block
COC1=C/C(=C/c2c(N)n3cc(C)sc3nc2=O)C=CC1=O,i,-6,-148,0,60*,11
O=C(CSc1ncn[nH]1)c1ccccc1,i,·,34,·,-13,95*
COc1ccc(/C=C2\CCC(C3CCCC3)C2=O)cc1OC (stereo not given),i,7,-4,2,-1,-3
c1ccc(OCc2nn3c(-c4ccncc4)nnc3s2)cc1,i,3,-4,0,-6,21
CCOC(=O)CC1C(=O)NCCN1Cc1cccs1 (stereo not given),i,0,3,-2,-6,64*
C[C@H](NC(=O)C1CCN(C(=O)[C@@H]2CCCN2C(=O)OC(C)(C)C)CC1)C(=O)NCc1ccc(F)cc1,·,·,2,·,·,·
